Records with an inconclusive call do not appear. Entries that show only a call come without a potency. Active and inactive are the calls of the source. The call rests on the fitted dose curve; in most records, active means well fitted curve in the direction sought with a large enough effect; inconclusive means small, poorly fitted or top-dose-only effect, or another doubt; inactive means no such curve, though single readings can be large; an effect the other way counts as inactive or inconclusive.
test: qHTS of pediatric cancer cell lines to identify multiple opportunities for drug repurposing: Primary screen for MG 63 (6-TG R) cells (AID 1347105); details: MG 63 (6-TG R) viability, CellTiter-Glo, 48 h; series mostly up to 46 µM; further: nearly all actives have a fitted effect of over 50% in size
Outline: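 Quantitative HTS format: each compound titrated (MIPE 11 points from 0.78 nM, NPC 8 points from 0.59 nM) onto cells plated 5 hours earlier. After 48 h at 37 degrees C, CellTiter-Glo luminescence was recorded.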
Potency means the concentration at half of the fitted maximal effect.

Row | Compound | Potency
1 | Cc1ccc(NC(=O)c2ccc(CN3CCN(C)CC3)cc2)cc1Nc1nc(-c2cccnc2)cs1 | inactive
2 | CCN(CC)CCCCNc1nc2cc(Cl)c(Cl)cc2nc1-c1ccc(-c2cccs2)s1 | 18.7 µM (active)
3 | O=c1[nH]nc(OCCCc2ccc(Cl)cc2)c(NCc2cccnc2)c1Br | 18.7 µM (active)
4 | COc1cc2ncn(-c3cc(OCc4ccccc4S(C)(=O)=O)c(C#N)s3)c2cc1OC | inactive
5 | CN1CCC[C@H]1CCO[C@](C)(c1ccccc1)c1ccc(Cl)cc1 | inactive
6 | CCN(CCO)CCCOc1ccc2c(Nc3cc(CC(=O)Nc4cccc(F)c4)[nH]n3)ncnc2c1 | inactive
7 | Cc1cccc(Nc2nc(N[C@@H]3CCCC[C@H]3N)ncc2C(N)=O)c1 | 14.8 µM (active)
8 | COc1ccc(-c2ccc3ncc4c(c3c2)n(-c2ccc(N3CCNCC3)c(C(F)(F)F)c2)c(=O)n4C)cn1 | 0.0047 µM (active)
9 | O=c1cc(-c2ccc(O)c(O)c2)oc2cc(O)cc(O)c12 | inactive
10 | CCC[C@H](Nc1nc(-c2ccc(NC(=O)NCC)c(OC)c2)ncc1C)c1cccnc1 | inactive
11 | CCCCCCCCCCCCCCCC(=O)O[C@H]1[C@@H](O)[C@@H](O)[C@@H]([C@H](NC(=O)[C@@H]2C[C@@H](CCC)CN2C)[C@H](C)Cl)O[C@@H]1SC | inactive
12 | C[C@@H]1[C@H](C)CC[C@]2(C(=O)O)CC[C@]3(C)C(=CC[C@@H]4[C@@]5(C)CC[C@H](O)C(C)(C)[C@H]5CC[C@]43C)[C@@H]12 | inactive
13 | CC[C@H]1OC(=O)[C@H](C)[C@@H](O[C@H]2C[C@@](C)(OC)[C@@H](O)[C@H](C)O2)[C@H](C)[C@@H](O[C@@H]2O[C@H](C)C[C@H](N(C)C)[C@H]2O)[C@](C)(O)C[C@H](C)C(=NOCOCCOC)[C@H](C)[C@@H](O)[C@]1(C)O | inactive
14 | O=C(NCCCCN1CCOCC1)c1cc2ccccc2o1 | inactive
15 | CC(C)(CO)[C@@H](O)C(=O)NCCC(=O)O | inactive
16 | CC1(C)OC2CC3C4CC(F)C5=CC(=O)C=CC5(C)C4C(O)CC3(C)[C@]2(C(=O)CO)O1 (stereo not given in full) | inactive
17 | O=c1[nH]c(=O)n([C@H]2C[C@@H](O)[C@@H](CO)O2)cc1C(F)(F)F | inactive
18 | N#CC(=C1Nc2ccccc2S1)c1ccnc(OCc2ccc(CN3CCOCC3)cc2)n1 | 3.72 µM (active)

test: qHTS of pediatric cancer cell lines to identify multiple opportunities for drug repurposing: Primary screen for control Hh wild type fibroblast cells (AID 1347106); details: Hh wild-type fibroblast viability, CellTiter-Glo luminescence, 48 h; series mostly up to 46 µM; further: nearly all actives have a fitted effect of over 55% in size
Outline: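 Viability after 48 h compound treatment at 37C, 500-1,000 cells/well, read as ATP luminescence with CellTiter-Glo. Primary screens used 11-point (MIPE, 0.78 nM-46 µM) or 8-point (NPC, 0.59 nM-46 µM) final concentrations; follow-up screens used 11-point dilutions.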

Row | Compound | Potency
19 | Cc1ccc(NC(=O)c2ccc(CN3CCN(C)CC3)cc2)cc1Nc1nc(-c2cccnc2)cs1 | inactive
20 | CC(C)CN(C[C@@H](O)[C@H](Cc1ccccc1)NC(=O)O[C@H]1CO[C@H]2OCC[C@H]21)S(=O)(=O)c1ccc(N)cc1 | inactive
21 | CCN(CC)CCCCNc1nc2cc(Cl)c(Cl)cc2nc1-c1ccc(-c2cccs2)s1 | inactive
22 | CCOC(=O)[C@H](CCc1ccccc1)N[C@@H](C)C(=O)N1CCCC1C(=O)O (stereo not given in full) | inactive
23 | CC(C)C[C@@H](N)[C@H](O)C(=O)N[C@H](C(=O)N[C@H](C(=O)N[C@@H](CC(=O)O)C(=O)O)C(C)C)C(C)C | inactive
24 | CN1CCC[C@H]1CCO[C@](C)(c1ccccc1)c1ccc(Cl)cc1 | inactive
25 | Cc1cnc(-c2cc(N3CCN(C(=O)CCS(C)(=O)=O)CC3)ncc2Cl)c(C)c1 | inactive
26 | CCN(CCO)CCCOc1ccc2c(Nc3cc(CC(=O)Nc4cccc(F)c4)[nH]n3)ncnc2c1 | inactive
27 | O=S(=O)(NCCNCC=Cc1ccc(Br)cc1)c1cccc2cnccc12 | inactive
28 | CN1CC(=O)N2C(Cc3c([nH]c4ccccc34)[C@H]2c2ccc3c(c2)OCO3)C1=O (stereo not given in full) | inactive
29 | Cc1cccc(Nc2nc(N[C@@H]3CCCC[C@H]3N)ncc2C(N)=O)c1 | inactive
30 | C#CCN(C)CC1=Cc2ccccc2Oc2ccccc21 | inactive
31 | COc1ccc(-c2ccc3ncc4c(c3c2)n(-c2ccc(N3CCNCC3)c(C(F)(F)F)c2)c(=O)n4C)cn1 | 2.09 µM (active)
32 | O=c1cc(-c2ccc(O)c(O)c2)oc2cc(O)cc(O)c12 | inactive
33 | Cn1c(=O)c(Oc2ccc(F)cc2F)cc2cnc(NC3CCOCC3)nc21 | inactive
34 | CN[C@@H]1CN(c2ccc3c(=O)c(C(=O)O)cn(-c4nccs4)c3n2)C[C@@H]1OC | inactive

Row | Compound | Potency
35 | O=C(O)c1nc(=O)[nH]c(=O)[nH]1 | inactive
36 | CCC[C@H](Nc1nc(-c2ccc(NC(=O)NCC)c(OC)c2)ncc1C)c1cccnc1 | inactive
37 | CCCCCCCCCCCCCCCC(=O)O[C@H]1[C@@H](O)[C@@H](O)[C@@H]([C@H](NC(=O)[C@@H]2C[C@@H](CCC)CN2C)[C@H](C)Cl)O[C@@H]1SC | inactive
38 | COc1cc2nc(-c3cc(F)ccc3O)nc(N[C@@H]3CNC[C@@H]3C(C)(C)O)c2cc1OC | inactive
39 | C[C@@H]1[C@H](C)CC[C@]2(C(=O)O)CC[C@]3(C)C(=CC[C@@H]4[C@@]5(C)CC[C@H](O)C(C)(C)[C@H]5CC[C@]43C)[C@@H]12 | inactive
40 | CC[C@H]1OC(=O)[C@H](C)[C@@H](O[C@H]2C[C@@](C)(OC)[C@@H](O)[C@H](C)O2)[C@H](C)[C@@H](O[C@@H]2O[C@H](C)C[C@H](N(C)C)[C@H]2O)[C@](C)(O)C[C@H](C)C(=NOCOCCOC)[C@H](C)[C@@H](O)[C@]1(C)O | inactive
41 | O=C(NCCCCN1CCOCC1)c1cc2ccccc2o1 | inactive
42 | Cc1ccc(S(=O)(=O)Nc2nc3ccccc3nc2Nc2ccc3nsnc3c2)cc1 | inactive
43 | CC(C)(CO)[C@@H](O)C(=O)NCCC(=O)O | inactive
44 | CC(C)CNc1ccnc(NCc2csc(-c3ccccc3)n2)n1 | inactive
45 | FC(F)(F)c1ccc(C=Cc2nc(COc3ccc(CCCCn4ccnn4)cc3)co2)cc1 | inactive
46 | CC1(C)OC2CC3C4CC(F)C5=CC(=O)C=CC5(C)C4C(O)CC3(C)[C@]2(C(=O)CO)O1 (stereo not given in full) | inactive
47 | C[C@H]1O[C@@H](n2cc(F)c(=O)[nH]c2=O)[C@H](O)[C@H]1O | inactive
48 | CCCCCOC(=O)Nc1nc(=O)n([C@@H]2O[C@H](C)[C@@H](O)C2O)cc1F (stereo not given in full) | inactive
49 | O=c1[nH]c(=O)n([C@H]2C[C@@H](O)[C@@H](CO)O2)cc1C(F)(F)F | inactive
50 | C#C[C@]1(O)CC[C@H]2[C@H]3CCc4cc(OC)ccc4[C@H]3CC[C@@]21C | inactive

From PubChem BioAssay (NCATS)
